Assay results as given in PubChem BioAssay AID1028 (SRMLSC, 2008).
Entries with a potency or affinity are not part of this list. The source made the active and inactive calls.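 The calls were made as follows: active = enzyme inhibitor confirmed by dose series, half-maximal inhibitory concentration at most 40 µM; inactive = the rest.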

target: diphosphomevalonate decarboxylase (Streptococcus pneumoniae D39) (UniProt Q9FD53); experiment: S. pneumoniae DPM-DC inhibition retest, confirmation, biochemical, cuvette format, coupled NADH fluorescence (AID 1028); details: purified DPM-DC, rate, at 50 µM, active compounds read high

inhibition, inactive:
COc1ccc2nc(-c3ccccc3C)oc2c1 4.59%
Cc1ccc(C)c(-c2nc3cc(N)ccc3o2)c1 0.87%
COc1ccc(-c2nc3cc(N)ccc3o2)cc1 13.2%
O=C(NC1CC1)c1ccccc1-n1sc2ccccc2c1=O 8%
